Structures can show the parent of a compound that is named as a salt. ± gives the standard deviation of the averaged measurements.
What was measured:
Assay in all cases: growth (OD600 after 10 h); higher = more growth (less inhibition)
[1] = tested on: E. coli TESEC Alr+ wild-type control; conditions: compound 0.1 mM; raw OD600 reference: median of DMSO wells 0.241, cell-free background 0.041
Protocol: (§1)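 TESEC Mtb Alr E. coli, or the Alr+ wild-type control, in 384-well plates with Prestwick library compounds at 0.1 mM and 1% DMSO, across arabinose induction levels of 1E3 to 1E7 nM. Growth is read as OD600 after 10 h at 37 °C in triplicate biological replicates.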

[2] = tested on: E. coli TESEC Mtb Alr; conditions: compound 0.1 mM
Protocol: as §1

[3] = tested on: E. coli TESEC Mtb Asd; conditions: compound 0.1 mM
Protocol: (§2)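 TESEC E. coli strains in which the native enzyme is deleted and replaced by arabinose-inducible Mtb Asd, DapB, CysH or TrpD, each grown in its selective medium. Strains were screened against the Prestwick library at 0.1 mM and 1% DMSO in 384-well format at low and high arabinose induction. Growth is read as OD600 after 10 h in triplicate.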

[4] = tested on: E. coli TESEC Mtb DapB; conditions: compound 0.1 mM
Protocol: as §2

[5] = tested on: E. coli TESEC Alr+ wild-type control; conditions: compound 0.1 mM; raw OD600 reference: median of DMSO wells 0.49, cell-free background 0.052
Protocol: (§3)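 TESEC Mtb Alr E. coli (ΔaraC ΔtolC ΔentC Δalr ΔdadX, arabinose-inducible Mtb Alr) or the Alr+ wild-type control strain, grown in defined M9-fructose medium without D-alanine in 96-well plates with Prestwick library compounds at 0.1 mM and 1% DMSO. Low Alr induction is 0.1 µM arabinose and high induction is 10 mM arabinose.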

[6] = tested on: E. coli TESEC Mtb Alr; conditions: compound 0.1 mM; remark: listed apart in the source
Protocol: as §3

[7] = arabinose 1000 nM, raw OD600 reference: median of DMSO wells 0.294, cell-free background 0.041
[8] = arabinose 10000 nM, raw OD600 reference: median of DMSO wells 0.264, cell-free background 0.041
[9] = arabinose 100000 nM, raw OD600 reference: median of DMSO wells 0.201, cell-free background 0.041
[10] = arabinose 1000000 nM, raw OD600 reference: median of DMSO wells 0.193, cell-free background 0.041
[11] = arabinose 10000000 nM, raw OD600 reference: median of DMSO wells 0.146, cell-free background 0.041
[12] = arabinose induction (level): High, raw OD600 reference: median of DMSO wells 0.331, cell-free background 0.041
[13] = arabinose induction (level): Low, raw OD600 reference: median of DMSO wells 0.417, cell-free background 0.041
[14] = arabinose induction (level): High, raw OD600 reference: median of DMSO wells […], cell-free background 0.041
[15] = arabinose induction (level): Low, raw OD600 reference: median of DMSO wells 0.227, cell-free background 0.041
[16] = arabinose 100 nM, raw OD600 reference: median of DMSO wells 0.413, cell-free background 0.052
[17] = arabinose 10000000 nM, raw OD600 reference: median of DMSO wells […], cell-free background 0.052

SMILES	growth [1]	growth [2, 7]	growth [2, 8]	growth [2, 9]	growth [2, 10]	growth [2, 11]	growth [3, 12]	growth [3, 13]	growth [4, 14]	growth [4, 15]	growth [5]	growth [6, 16]	growth [6, 17]
CCc1oc2ccccc2c1C(=O)c1cc(Br)c(O)c(Br)c1 [Benzbromarone]	0.0407 ± 0.001	0.0448 ± 0.0076	0.0403 ± 0.00069	0.0421 ± 0.0019	0.03953 ± 0.00015	0.047 ± 0.0017	0.0473 ± 0.0012	0.0482 ± 0.002	0.0504 ± 0.0016	0.0491 ± 0.001	0.05037 ± 5.8e-05	0.0588 ± 0.0027	0.0513 ± 0.0023
CC(C)(C)NC[C@H](O)c1ccc(O)c(CO)c1 [Levalbuterol hydrochloride]	0.235 ± 0.005	0.305 ± 0.011	0.273 ± 0.0041	0.197 ± 0.0075	0.214 ± 0.023	0.141 ± 0.0037	0.242 ± 0.05	0.32 ± 0.084	0.168 ± 0.033	0.179 ± 0.088	0.608 ± 0.014	0.4232 ± 0.00093	0.318 ± 0.01
C[C@H]1O[C@H](O[C@H]2[C@H](O)[C@@H](O)[C@@H](O[C@@H]([C@H](O)[C@@H](O)C=O)[C@H](O)CO)O[C@@H]2CO)[C@H](O)[C@@H](O)[C@@H]1N[C@H]1C=C(CO)[C@@H](O)[C@H](O)[C@H]1O [Acarbose]	0.261 ± 0.0036	0.313 ± 0.0078	0.25 ± 0.005	0.244 ± 0.0037	0.182 ± 0.0045	0.145 ± 0.013	0.322 ± 0.026	0.476 ± 0.036	0.196 ± 0.018	0.236 ± 0.037	0.458 ± 0.0055	0.396 ± 0.013	0.3792 ± 0.0032
COC(=O)Nc1nc2cc(C(=O)c3ccc(F)cc3)ccc2[nH]1 [Flubendazol]	0.249 ± 0.026	0.307 ± 0.032	0.2591 ± 0.00086	0.197 ± 0.028	0.191 ± 0.0051	0.141 ± 0.0081	0.43 ± 0.019	0.491 ± 0.029	0.2 ± 0.01	0.231 ± 0.03	0.6 ± 0.078	0.414 ± 0.018	0.435 ± 0.011
CC[N+](C)(CC)CCOC(=O)C1c2ccccc2Oc2ccccc21 [Methantheline bromide]	0.192 ± 0.0029	0.269 ± 0.011	0.287 ± 0.0031	0.18 ± 0.015	0.193 ± 0.025	0.135 ± 0.007	0.223 ± 0.043	0.344 ± 0.044	0.173 ± 0.018	0.222 ± 0.018	0.592 ± 0.017	0.4172 ± 0.0035	0.336 ± 0.013
NS(=O)(=O)c1cc2c(cc1C(F)(F)F)NC(Cc1ccccc1)NS2(=O)=O (configuration not stated) [Bendroflumethiazide]	0.233 ± 0.0098	0.301 ± 0.0067	0.261 ± 0.0081	0.219 ± 0.015	0.162 ± 0.005	0.154 ± 0.0047	0.459 ± 0.046	0.451 ± 0.035	0.217 ± 0.017	0.268 ± 0.0034	0.487 ± 0.035	0.403 ± 0.012	0.298 ± 0.016
O=C1NCCN1c1ncc([N+](=O)[O-])s1 [Niridazole]	0.0479 ± 0.0055	0.0513 ± 0.005	0.0413 ± 0.0019	0.0452 ± 0.0004	0.0407 ± 0.00045	0.0598 ± 0.023	0.0946 ± 0.0021	0.203 ± 0.07	0.161 ± 0.015	0.177 ± 0.022	0.0563 ± 0.002	0.119 ± 0.025	0.0512 ± 0.00072
CCC(=O)OCC(=O)[C@@]1(OC(=O)CC)[C@@H](C)C[C@H]2[C@@H]3CCC4=CC(=O)C=C[C@]4(C)[C@@]3(Cl)[C@@H](O)C[C@@]21C [Beclomethasone dipropionate]	0.216 ± 0.0072	0.31 ± 0.028	0.28 ± 0.018	0.179 ± 0.013	0.12 ± 0.013	0.167 ± 0.0041	0.246 ± 0.032	0.3 ± 0.031	0.22 ± 0.0053	0.248 ± 0.035	0.499 ± 0.027	0.442 ± 0.0072	0.247 ± 0.018
C[N+](C)(CCOc1ccccc1)Cc1ccccc1.O=C([O-])c1cc2ccccc2cc1O [Bephenium hydroxynaphthoate]	0.175 ± 0.0073	0.266 ± 0.017	0.207 ± 0.0049	0.203 ± 0.0078	0.104 ± 0.0033	0.134 ± 0.0047	0.486 ± 0.047	0.365 ± 0.069	0.176 ± 0.046	0.216 ± 0.019	0.509 ± 0.023	0.381 ± 0.016	0.263 ± 0.0088
COc1cc(C(=O)NC2CCCNC2)cc(OC)c1OC (configuration not stated) [Troxipide]	0.225 ± 0.0045	0.286 ± 0.012	0.255 ± 0.0049	0.205 ± 0.016	0.191 ± 0.02	0.134 ± 0.0027	0.353 ± 0.075	0.427 ± 0.057	0.19 ± 0.012	0.216 ± 0.0046	0.504 ± 0.1	0.402 ± 0.014	0.359 ± 0.038
NS(=O)(=O)c1cc2c(cc1Cl)NC(C(Cl)Cl)NS2(=O)=O (configuration not stated) [Trichlormethiazide]	0.243 ± 0.0058	0.296 ± 0.021	0.278 ± 0.0046	0.2 ± 0.013	0.195 ± 0.015	0.139 ± 0.0024	0.331 ± 0.037	0.448 ± 0.033	0.191 ± 0.0022	0.246 ± 0.041	0.631 ± 0.095	0.408 ± 0.0097	0.357 ± 0.01
CCN(CC)C(=O)C1(c2ccccc2)CC1CN (configuration not stated) [Milnacipran hydrochloride]	0.233 ± 0.011	0.298 ± 0.0046	0.271 ± 0.0097	0.202 ± 0.006	0.182 ± 0.02	0.151 ± 0.0028	0.239 ± 0.024	0.385 ± 0.033	0.203 ± 0.016	0.259 ± 0.026	0.547 ± 0.052	0.424 ± 0.014	0.322 ± 0.0073
CC(C)NC(=N)NC(=N)Nc1ccc(Cl)cc1 [Proguanil hydrochloride]	0.216 ± 0.0044	0.261 ± 0.006	0.275 ± 0.0087	0.176 ± 0.013	0.143 ± 0.0015	0.142 ± 0.0028	0.216 ± 0.048	0.31 ± 0.068	0.207 ± 0.03	0.244 ± 0.016	0.475 ± 0.012	0.422 ± 0.009	0.345 ± 0.019
CCN1CC(CCN2CCOCC2)C(c2ccccc2)(c2ccccc2)C1=O (configuration not stated) [Doxapram hydrochloride]	0.234 ± 0.0045	0.284 ± 0.0045	0.248 ± 0.004	0.199 ± 0.018	0.205 ± 0.016	0.1315 ± 0.0013	0.309 ± 0.091	0.426 ± 0.072	0.205 ± 0.018	0.243 ± 0.017	0.54 ± 0.012	0.394 ± 0.016	0.339 ± 0.014
